According to publication PMC4336329 (PLoS ONE, 2015):
The campaign covered roughly 310,000 compounds. About 2,200 (0.71%) showed an effect of 50% or more. The effect is printed as a negative number. This is one part of a sample in which strong results are shown more often than they occur.

Biological target: human ether-à-go-go-related gene (hERG) potassium channel (human, UniProt Q12809)
Assay: primary screen, population patch clamp on CHO cells stably expressing hERG; higher = less effect of the substance

human ether-à-go-go-related gene (hERG) potassium channel, sequence (Q12809 whole entry, looked up): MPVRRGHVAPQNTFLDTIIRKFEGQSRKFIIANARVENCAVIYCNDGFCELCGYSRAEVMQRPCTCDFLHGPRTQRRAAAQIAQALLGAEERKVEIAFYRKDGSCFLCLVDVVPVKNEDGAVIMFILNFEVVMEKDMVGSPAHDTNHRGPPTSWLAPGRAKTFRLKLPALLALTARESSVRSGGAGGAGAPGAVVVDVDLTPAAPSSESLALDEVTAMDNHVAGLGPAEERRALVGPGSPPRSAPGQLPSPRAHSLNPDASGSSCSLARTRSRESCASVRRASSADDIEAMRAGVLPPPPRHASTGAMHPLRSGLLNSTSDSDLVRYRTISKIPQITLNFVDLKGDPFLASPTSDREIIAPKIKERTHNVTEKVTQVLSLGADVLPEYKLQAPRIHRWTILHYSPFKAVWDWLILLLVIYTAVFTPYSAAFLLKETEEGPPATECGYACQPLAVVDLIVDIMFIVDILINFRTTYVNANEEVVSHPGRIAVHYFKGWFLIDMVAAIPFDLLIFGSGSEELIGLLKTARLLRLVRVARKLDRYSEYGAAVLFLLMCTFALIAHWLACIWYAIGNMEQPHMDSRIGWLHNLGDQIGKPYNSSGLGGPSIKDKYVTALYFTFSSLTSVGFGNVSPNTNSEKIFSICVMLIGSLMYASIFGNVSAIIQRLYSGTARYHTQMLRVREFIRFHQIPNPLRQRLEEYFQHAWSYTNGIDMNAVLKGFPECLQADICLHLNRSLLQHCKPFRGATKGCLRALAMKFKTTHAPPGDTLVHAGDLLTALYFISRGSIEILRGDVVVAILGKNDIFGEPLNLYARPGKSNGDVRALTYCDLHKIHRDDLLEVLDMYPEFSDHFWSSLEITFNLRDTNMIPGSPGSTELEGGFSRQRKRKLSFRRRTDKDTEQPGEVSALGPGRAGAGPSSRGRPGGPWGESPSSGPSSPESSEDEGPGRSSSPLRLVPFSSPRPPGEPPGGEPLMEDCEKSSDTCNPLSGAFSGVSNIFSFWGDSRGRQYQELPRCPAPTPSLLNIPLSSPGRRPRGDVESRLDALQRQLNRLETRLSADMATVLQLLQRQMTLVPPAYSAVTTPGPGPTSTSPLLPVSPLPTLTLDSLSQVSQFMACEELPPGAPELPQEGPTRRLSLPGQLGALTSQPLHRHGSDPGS

SMILES | hERG current change (%, negative = inhibition) at 1uM
COc1ccc(Cc2noc(CN3CCN(C4CCc5ccccc5C4)CC3)n2)cc1OC (stereo not shown) | -32%
Cc1nc2ccccc2nc1CN1CCN(Cc2ccc(F)c(F)c2)C(CCO)C1 (stereo not shown) | -6.36%
CCCn1c2ccccc2c2cnn(CC(=O)N3CCOCC3)c(=O)c21 | 7.27%
F[B-](F)(F)F.OCCC[NH+]=c1cc(-c2ccccc2)oc2ccc(Cl)cc12 | -78%
CCN(CC)CCn1nc2c3c(cccc3c1=O)-c1ccccc1-2 | -50%
CCOC(=O)C1(CCOc2ccccc2)CCN(Cc2ccc(F)c(OC)c2)CC1 | 5.6%
O=C(c1cc(-c2ccccc2)nc2ccccc12)N1CCN(c2ccccn2)CC1 | 1.88%
Cl.OC(COc1ccc(F)cc1)CN1CCN(c2ccccc2F)CC1 (stereo not shown) | -49.5%
Cc1ccc2[nH]c(=O)c(CN(Cc3nnnn3Cc3ccccc3)C3CCCC3)cc2c1 | 11.9%
COc1ccccc1C(=O)NC(=O)CSc1nncn1C | 18.2%
CC(C)Oc1ccc(CN2CCC(n3nccc3NC(=O)C3CC3)CC2)cc1 | -68.4%
COc1ccc(Nc2nnc(SCC(=O)N3CCCC3)s2)cc1 | 7.15%
Cc1ncc(CSc2ccc(Cl)cc2)c(CO)c1O | 12.9%
CCn1c(=N)n(CCOc2ccc(OC)cc2)c2ccccc21 | -25.5%
Cc1cc(N2CCN(Cc3nc(-c4ccc(F)cc4)oc3C)CC2)cc(C)n1 | -27.2%
CCCC(C)C(=O)OCC(=O)Nc1c(Br)cc(C)cc1Br (stereo not shown) | 9.86%
OCCC1CN(Cc2cccc3c2OCO3)CCN1Cc1ccccc1 (stereo not shown) | 7.11%
CCCCN(C(=O)CSc1nn(-c2ccc(F)cc2)c(=S)s1)c1c(N)n(CCCC)c(=O)[nH]c1=O | 8.15%
CCN(C(=O)CSc1nc(N)cc(N)n1)C1CCS(=O)(=O)C1 (stereo not shown) | 7.31%
O=C(NCCc1ccc(F)cc1)c1cc([N+](=O)[O-])ccc1N1CCOCC1 | -98.2%
COc1ccc(OCCN2CCOCC2)cc1 | 20.7%
CCN1CCN(C(c2ccc(OC)cc2)C(O)C(=O)c2c[nH]c3ccccc23)CC1 (stereo not shown) | -64.4%

SMILES | hERG current change (%, negative = inhibition) at 1uM
O=C(CCSc1ccccc1)OCn1nnc2ccccc2c1=O | 13.7%
O=C1CCN(Cc2ccccc2)CCN1[C@H](COc1ccccc1)Cc1ccccc1 | -7.61%
CC(OC(=O)CC1CCCCC1)C(=O)Nc1cccc(C#N)c1 (stereo not shown) | 6.92%
O=C(CSc1nn(-c2ccc(Cl)cc2)c(=S)s1)N1CCN(C(=O)c2ccco2)CC1 | -44.1%
Cc1cc(C)cc(OCC(O)CN2CCN(Cc3ccc4c(c3)OCO4)CC2)c1.Cl (stereo not shown) | -67.9%
Cc1csc(Sc2ccc(S(=O)(=O)N3CCCC3)cn2)n1 | -2.28%
COc1ccc(CN2CCC(c3nc4ccc(Cl)cc4[nH]3)CC2)cc1 | -84%
OCC1(Cc2ccc(F)cc2F)CCCN(Cc2ccc(Cl)cc2)C1 (stereo not shown) | -15%
COc1ccccc1NC(=O)CN1CCN(CC(=O)Nc2ccc3c(c2)OCCO3)CC1 | -10.6%
Cc1ccsc1C(=O)C1CCCN(Cc2ccc(-n3cccn3)cc2)C1 (stereo not shown) | -3.18%
Cc1csc2nc(CSc3nc4ccccc4o3)c(Br)n12 | 15.9%
CC(C)N1CCN(Cc2cccn2-c2nccs2)CC1CCO (stereo not shown) | 11.5%
O=C(COc1ccc(F)cc1)Nc1c(C(=O)N2CCC(N3CCCCC3)CC2)oc2ccccc12 | -33.8%
Cc1ccc(C(=O)N/C(=C\c2ccco2)C(=O)NCCCn2ccnc2)cc1C | -15.7%
O=[N+]([O-])/C(C(Cl)=C(Cl)Cl)=C(\Sc1ccccc1)N1CCCCC1 | -3.16%
CCOC(=O)C1=C(c2ccccc2)Nc2ncnn2C1c1cccc(OC)c1OC (stereo not shown) | 21.4%
O=C(CCN1CCCCC1)NCC(=O)Nc1ccc(Br)cc1C(=O)c1ccccc1 | -78.1%
COc1ccc(C(=O)C(OC(=O)c2ccccc2)c2ccccc2)cc1 (stereo not shown) | 2.14%
O=C(CN1CCN(Cc2ccccc2)CC1)Nc1ccc(F)c(F)c1.O=C(O)C(=O)O | -21.9%
COc1ccc(CN2CCC(n3nccc3NC(=O)C3CC3)CC2)cc1O | -18.7%
CCCCCOc1ccc(CSC2=NCCN2)cc1[N+](=O)[O-] | -60%
Cc1cnc(C(=O)NC2CC(C)(C)Cc3c2cnn3-c2cccc(F)c2)cn1 (stereo not shown) | 3.82%

SMILES | hERG current change (%, negative = inhibition) at 1uM
O=C(CNC(=O)c1ccc(Br)cc1)NCC(=O)OCC(=O)c1ccccc1 | 9.69%
O=C(O)CC1(CC(=O)Nc2ccc(C(F)(F)F)cc2)CCCC1 | 15.6%
Cc1ccc2c(c1)nnn2C1CCN(CC(=O)N2CCN(c3ccc(F)cc3)CC2)CC1 | -52.5%
c1cc2c3c(cccc3c1)C(N1CCOCC1)=N2 | -0.83%
CC(C)CCC(CCNCc1ccccn1)c1ccc2c(c1)OCO2.Cl (stereo not shown) | -79.1%
C=C(C)Cn1c(SCC#N)nc2ccccc2c1=O | 3.85%
COc1ccc(CN2CCOCCOCCN(Cc3ccc(OC)cc3)CCOCCOCC2)cc1 | -84.1%
CCCCNC(=O)[C@H]1C[C@H]1[C@@H](O)[C@H](CO)NC(=O)[C@H](Cc1ccccc1)NC(=O)OC(C)(C)C | 11.5%
Cl.OC(COCc1ccc2c(c1)OCO2)CN1CCC(Cc2ccccc2)CC1 (stereo not shown) | -79.4%
CCCCn1c(N)c(N(CCOC)C(=O)C2CCN(S(=O)(=O)c3ccc(C)cc3C)CC2)c(=O)[nH]c1=O | 14.6%
CC1CC(c2ccccc2)n2nc(NC(=O)CCc3ccccc3)nc2N1 (stereo not shown) | -1.41%
CC(C)N(CCn1c(SCC(=O)N2CC(=O)Nc3ccccc32)nc2ccccc2c1=O)C(C)C | -72.5%
CCC(CC)C(=O)c1c[nH]c(C(=O)NCc2ccccn2)c1 | 8.96%
O=C(CCCCCBr)N1CCC(CC2CC(c3ccc(Cl)cc3)=NO2)(C(=O)NCC2CCCCC2)CC1 (stereo not shown) | -37.5%
CCOC(=O)C1CCN(S(=O)(=O)c2cc(F)ccc2OC)CC1 | 8.83%
Cc1cc(Cl)ccc1Oc1ncnc2oc(-c3ccccc3)cc12 | 6.84%
O=C(CSc1nnc(CNC(=O)c2ccc(F)cc2)o1)Nc1nccs1 | 13.2%
COc1cccc(OC)c1OCCCCN1CCCCC1.O=C(O)C(=O)O | 9.21%
CCN1CCc2c(sc(NC(=O)c3ccc(C(=O)c4ccccc4)cc3)c2C(N)=O)C1.Cl | -7.72%
COc1ccc(NC(=O)CNC(c2ccccc2)c2ccccc2)cc1.O=C(O)C(=O)O | 14.5%
Cn1c(=O)n(C)c2cc(NS(C)(=O)=O)ccc21 | 8.26%
Cc1ccc(S(=O)(=O)N2CCN(S(=O)(=O)c3ccc(C)cc3)C2c2ccccc2)cc1 | 3.23%

SMILES | hERG current change (%, negative = inhibition) at 1uM
Cc1nc2cc3nc(C)sc3cc2s1 | 3.19%
c1ccc(CSc2ncnc3c2oc2ccccc23)cc1 | 9.56%
CN1CCN(C(=O)/C(=C\c2cccs2)NC(=O)c2ccccc2)CC1 | -78.3%
Cc1ccc(C(=O)N/C(=C\c2cccc([N+](=O)[O-])c2)C(=O)NCc2ccncc2)cc1 | -65.3%
COc1cc(S(=O)(=O)N2CCN(C)CC2)ccc1Cl | 14.8%
COc1ccccc1CN1CCC(n2nccc2NC(=O)CCc2ccccc2)CC1 | 7.89%
COc1ccc(N2CCN(C(=O)c3ccc(C)cc3)CC2)c([N+](=O)[O-])c1 | -29.7%
CC(C)(C)c1ccc(S(=O)(=O)N2CCC(c3nc4ccc(Cl)cc4[nH]3)CC2)cc1 | 7.6%
CCOc1ccc(CN2CCC(n3nccc3NC(=O)c3ccccc3OC)CC2)cc1 | -89.4%
O=C(Nc1cccc(F)c1)NC1CC2CCCC(C1)N2C1CC1 (stereo not shown) | 4.85%
O=C(Nc1ccccc1)C1CCN(C(=O)c2ccc([N+](=O)[O-])cc2)CC1 | -67%
CCCOC(=O)c1cc(-c2ccc(C=O)o2)ccc1Cl | 3.2%
N#Cc1ccccc1OCc1cccc(S(=O)(=O)N2CCOCC2)c1 | 11.3%
Cc1ccc(N(C)S(=O)(=O)c2cccc(C(=O)Nc3ccc(C)cn3)c2)cc1 | 15.7%
CCCCCCNC(=O)CC(NS(=O)(=O)c1ccc(NC(C)=O)cc1)C(C)C (stereo not shown) | -0.978%
CCOC(=O)[C@H]1[C@H]2COc3ccc(OC)cc3[C@@H]2N2C(=O)c3cc(OC)c(OC)cc3NC(=O)[C@@]12C | 5.4%
Cc1ccccc1OCC(=O)OCC(=O)c1ccc[nH]1 | 10.2%
CCCOc1ccc(NC(=O)CC2C(=O)N(c3ccc(OCC)cc3)C(=S)N2C2CC2)cc1 (stereo not shown) | -3.7%
CCN1CCCC1CNc1ncnc2c1[nH]c1ccc(F)cc12 (stereo not shown) | -81.4%
COc1cc(Cl)nn(-c2ccccc2)c1=O | 13.3%
CN(CCc1ccccn1)Cc1ccc(Cl)cc1 | -24.6%
OC(COc1ccc2c(c1)CCC2)CN1CCN(c2ccccc2F)CC1 (stereo not shown) | 5.87%
